# Data: the supplement of paper PMC8728848
# Many of the other results were omitted from the sample, so the strongest signals are more common in it than they were.
# B1: rEtpA (Escherichia coli) (protein)
# chain: MNRIYKLKFDKRRNELVVVSEITTGVGNAKATGSVEGEKSPRRGVRAMALSLLSGMMIMAHPAMSANLPTGGQIVAGSGSIQTPSGNQMNIHQNSQNMVANWNSFDIGKGNTVQFDQPSSSAVALNRVVGGGESQIMGNLKANGQVFLVNPNGVLFGEGASVSTSGFVASTRDIKNDDFMNRRYTFSGGQKAGAAIVNQGELTTNAGGYIVLAADRVSNSGTIRTPGGKTVLAASERITLQLDNGGLMSVQVTGDVVNALVENRGLVSARDGQVYLTALGRGMLMNTVLNVSGVVEASGMHRQDGNIVLDGGDSGVVHLSGTLQADNASGQGGKVVVQGKNILLDKGSNITATGGQGGGEVYVGGGWQGKDSNIRNADKVVMQGGARIDVSATQQGNGGTAVLWSDSYTNFHGQISAKGGETGGNGGRVETSSHGNLQAFGTVSASAKKGKAGNWLLDSADITIVNGSNVSKTETTQSPPHTQFAPTAAGSAVSNTSINNRLNNGTSVTILTHRTRTGTAQGGNITVNAAINKSNGSDVNLTLQAGGNITVNNSITSTEGKLNVNLSGARTSNGSITISNNANITTNGGDITVGTTNTSNRVNISINNTTLNASNGNIQLTGTGTDSGILFAGNNRLTASNIALTGNSTSGNAINLTGTATLNATNNITLTGSSTSGNAINLKGNNTLTASNITLTGESTSGNAINLTDTTGTTTLNATNNITMQGTRVQIKHSNITAGNFALNATVAGSEISNTTLTATNNINLAAKTNSASSGVYLKDARITSTNGSITANGTATANGKATHLDGNVTLNASNGRIKLTGNGHGSASGILFAGNNRLTASNIALTGNSTSGNAINLTGTATLNATNDITLTGSSTSGNAINLTGTATLNATNNITLTGSSTSGNAINLKGNNTLTASNITLTGESTSGNAINLTDTTGTTTLNATNNITMQGTRVQIKHSNITAGNFALNATVAGSEISNTTLTATNNINLAAKTNSASSGVYLKDARITSTNGSITANGTATANGKATHLDGNVTLNASNGRIKLTGNGHGSASGILFAGNNRLTASNIALTGNSTSGNAINLTGTATLNATNDITLTGSSTSGNAINLTGTATLNATNNITLTGSSTSGNAINLKGNNTLTASNITLTGESTSGNAINLTDTTGTTTLNATNNITMQGTRVQIKHSNITAGNFALNATVAGSEISNTTLTATNNINLAAKTNSASSGVYLKDARITSTNGSITANGTATANGKATHLDGNVTLNASNGRIKLTGNGHGSASGILFAGNNRLTASNIALTGNSTSGNAINLTGTATLNATNDITLTGSSTSGNAINLTGTATLNATNNITLTGSSTSGNAINLKGNNTLTASNITLTGESTSGNAINLTDTTGTTTLNATNNITMQGTRVQIKHSNITAGNFALNATVAGSEISNTTLTATNNINLAAKTNSASSGVYLKDARITSTNGSITTNGTATANGKATHLDGNVTLNASNGRIKLTGNGHGSASGILFAGNNRLTASNIALTGNSTSGNAINLTGTATLNATNDITLTGSSTSGNAINLTGTATLNATNNITLTGSSTSGNAINLKGNNTLTASNITLTGESTSGNAINLTDTTGTTTLNATNNITMQGTRVQIKHSNITAGNFALNATVAGSEISNTTLTATNNINLAAKTNSASSGVYLKDARITSTNGSITANGTAPANDNATYLDGNVTLNASNGSIKLTGNGNGSTSGILFAGNNTLTASNITLTGNSEVYWQKLGPEQKLISEEDLNSAVDHHHHHH
# How the values were obtained:
# Assay in all cases: glycan array binding signal (z-score within array); higher = stronger binding
# Settings in all cases: glycan notation: IUPAC condensed, linker removed
# Gal3S6S(b1-4)GlcNAc = target: Gal3S6S(b1-4)GlcNAc
# Method in brief: (§1)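 The binding signal is a Z-score computed within each array and averaged over linkers. Arrays of the same protein sequence at different concentrations or buffers were also averaged together. Data originate from 3228 arrays in the Consortium for Functional Glycomics database, kept only where the protein sequence was available.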
# Gal6S(b1-4)GlcNAc6S = target: Gal6S(b1-4)GlcNAc6S
# Method in brief: as §1
# [1] = target: Glc(a1-4)Glc(a1-4)Glc(a1-4)Glc
# Method in brief: as §1
# GlcA(b1-3)GlcNAc = target: GlcA(b1-3)GlcNAc
# Method in brief: as §1
# [2] = target: GlcA3S(b1-3)Gal(b1-4)GlcNAc(b1-2)Man
# Method in brief: as §1
# [3] = target: GlcNAc(a1-4)Gal(b1-3)GlcNAc
# Method in brief: as §1
# [4] = target: GlcNAc(a1-4)Gal(b1-4)GalNAc
# Method in brief: as §1
# [5] = target: GlcNAc(a1-4)Gal(b1-4)GlcNAc
# Method in brief: as §1
# [6] = target: GlcNAc(a1-4)Gal(b1-4)GlcNAc(b1-3)Gal(b1-4)Glc
# Method in brief: as §1
# [7] = target: GlcNAc(a1-4)Gal(b1-4)GlcNAc(b1-3)Gal(b1-4)GlcNAc
# Method in brief: as §1
# [8] = target: GlcNAc(a1-4)Gal(b1-4)GlcNAc(b1-3)Gal(b1-4)GlcNAc(b1-3)Gal(b1-4)GlcNAc
# Method in brief: as §1
# [9] = target: GlcNAc(a1-4)Gal(b1-4)GlcNAc(b1-3)Gal(b1-4)[Fuc(a1-3)]GlcNAc(b1-3)Gal(b1-4)[Fuc(a1-3)]GlcNAc
# Method in brief: as §1
# [10] = target: GlcNAc(b1-3)[GlcNAc(b1-6)]Gal(b1-4)GlcNAc
# Method in brief: as §1
# [11] = target: GlcNAc(b1-6)Gal(b1-4)GlcNAc
# Method in brief: as §1
# Kdn(a2-3)Gal(b1-3)GlcNAc = target: Kdn(a2-3)Gal(b1-3)GlcNAc
# Method in brief: as §1
# [12] = target: Man(a1-2)Man(a1-3)[Man(a1-2)Man(a1-6)]Man(a1-6)[Man(a1-2)Man(a1-2)Man(a1-3)]Man(b1-4)GlcNAc(b1-4)GlcNAc
# Method in brief: as §1
# [13] = target: Neu5Ac(a2-3)Gal(b1-3)GlcNAc(b1-2)[Neu5Ac(a2-3)Gal(b1-3)GlcNAc(b1-4)]Man(a1-6)[Neu5Ac(a2-3)Gal(b1-3)GlcNAc(b1-2)Man(a1-3)]Man(b1-4)GlcNAc(b1-4)GlcNAc
# Method in brief: as §1
# [14] = target: Neu5Ac(a2-3)Gal(b1-3)[Fuc(a1-4)]GlcNAc(b1-3)Gal(b1-4)[Fuc(a1-3)]GlcNAc
# Method in brief: as §1
# [15] = target: Neu5Ac(a2-3)Gal(b1-4)GlcNAc(b1-2)Man(a1-3)[Neu5Ac(a2-6)Gal(b1-4)GlcNAc(b1-2)Man(a1-6)]Man(b1-4)GlcNAc(b1-4)GlcNAc
# Method in brief: as §1
# [16] = target: Neu5Ac(a2-3)Gal(b1-4)GlcNAc(b1-3)Gal(b1-4)GlcNAc(b1-3)GalNAc
# Method in brief: as §1
# [17] = target: Neu5Ac(a2-3)Gal6S(b1-4)GlcNAc
# Method in brief: as §1
# Neu5Ac(a2-6)Gal = target: Neu5Ac(a2-6)Gal
# Method in brief: as §1
# [18] = target: Neu5Ac(a2-8)Neu5Ac(a2-3)[GalNAc(b1-4)]Gal(b1-4)Glc
# Method in brief: as §1
# [19] = target: Neu5Gc(a2-3)Gal(b1-4)GlcNAc
# Method in brief: as §1
# [20] = target: Neu5Gc(a2-6)Gal(b1-4)GlcNAc
# Method in brief: as §1
# [21] = target: Neu5Gc(a2-8)Neu5Ac(a2-3)Gal(b1-4)GlcNAc
# Method in brief: as §1
# [22] = target: Neu5Gc(a2-8)Neu5Gc(a2-3)Gal(b1-4)GlcNAc(b1-3)Gal(b1-4)GlcNAc
# Method in brief: as §1
binder,measurement,setting,value
B1,glycan array binding signal (z-score),Gal3S6S(b1-4)GlcNAc,-0.028
same,glycan array binding signal (z-score),Gal6S(b1-4)GlcNAc6S,0.353
same,glycan array binding signal (z-score),[1],1.05
same,glycan array binding signal (z-score),GlcA(b1-3)GlcNAc,-0.337
same,glycan array binding signal (z-score),[2],-0.154
same,glycan array binding signal (z-score),[3],2.45
same,glycan array binding signal (z-score),[4],10.8
same,glycan array binding signal (z-score),[5],5.29
same,glycan array binding signal (z-score),[6],4.48
same,glycan array binding signal (z-score),[7],7.75
same,glycan array binding signal (z-score),[8],10.9
same,glycan array binding signal (z-score),[9],6.35
same,glycan array binding signal (z-score),[10],-0.354
same,glycan array binding signal (z-score),[11],-0.395
same,glycan array binding signal (z-score),Kdn(a2-3)Gal(b1-3)GlcNAc,0.581
same,glycan array binding signal (z-score),[12],-0.275
same,glycan array binding signal (z-score),[13],-0.163
same,glycan array binding signal (z-score),[14],-0.21
same,glycan array binding signal (z-score),[15],-0.305
same,glycan array binding signal (z-score),[16],-0.38
same,glycan array binding signal (z-score),[17],0.188
same,glycan array binding signal (z-score),Neu5Ac(a2-6)Gal,8.28
same,glycan array binding signal (z-score),[18],0.026
same,glycan array binding signal (z-score),[19],-0.194
same,glycan array binding signal (z-score),[20],0.192
same,glycan array binding signal (z-score),[21],-0.108
same,glycan array binding signal (z-score),[22],-0.353
